Data reported in paper PMC4336329 (PLoS ONE, 2015).
In all, about 310,000 compounds went through this assay and about 2,200 (0.71%) showed an effect of 50% or more. The effect is printed as a negative number. The sample as a whole holds a higher share of strong results than the screen did.

molecular target: human ether-à-go-go-related gene (hERG) potassium channel (human, UniProt Q12809); assay: primary screen, population patch clamp on CHO cells stably expressing hERG; higher = less effect of the substance
Sequence (Q12809 whole entry, looked up): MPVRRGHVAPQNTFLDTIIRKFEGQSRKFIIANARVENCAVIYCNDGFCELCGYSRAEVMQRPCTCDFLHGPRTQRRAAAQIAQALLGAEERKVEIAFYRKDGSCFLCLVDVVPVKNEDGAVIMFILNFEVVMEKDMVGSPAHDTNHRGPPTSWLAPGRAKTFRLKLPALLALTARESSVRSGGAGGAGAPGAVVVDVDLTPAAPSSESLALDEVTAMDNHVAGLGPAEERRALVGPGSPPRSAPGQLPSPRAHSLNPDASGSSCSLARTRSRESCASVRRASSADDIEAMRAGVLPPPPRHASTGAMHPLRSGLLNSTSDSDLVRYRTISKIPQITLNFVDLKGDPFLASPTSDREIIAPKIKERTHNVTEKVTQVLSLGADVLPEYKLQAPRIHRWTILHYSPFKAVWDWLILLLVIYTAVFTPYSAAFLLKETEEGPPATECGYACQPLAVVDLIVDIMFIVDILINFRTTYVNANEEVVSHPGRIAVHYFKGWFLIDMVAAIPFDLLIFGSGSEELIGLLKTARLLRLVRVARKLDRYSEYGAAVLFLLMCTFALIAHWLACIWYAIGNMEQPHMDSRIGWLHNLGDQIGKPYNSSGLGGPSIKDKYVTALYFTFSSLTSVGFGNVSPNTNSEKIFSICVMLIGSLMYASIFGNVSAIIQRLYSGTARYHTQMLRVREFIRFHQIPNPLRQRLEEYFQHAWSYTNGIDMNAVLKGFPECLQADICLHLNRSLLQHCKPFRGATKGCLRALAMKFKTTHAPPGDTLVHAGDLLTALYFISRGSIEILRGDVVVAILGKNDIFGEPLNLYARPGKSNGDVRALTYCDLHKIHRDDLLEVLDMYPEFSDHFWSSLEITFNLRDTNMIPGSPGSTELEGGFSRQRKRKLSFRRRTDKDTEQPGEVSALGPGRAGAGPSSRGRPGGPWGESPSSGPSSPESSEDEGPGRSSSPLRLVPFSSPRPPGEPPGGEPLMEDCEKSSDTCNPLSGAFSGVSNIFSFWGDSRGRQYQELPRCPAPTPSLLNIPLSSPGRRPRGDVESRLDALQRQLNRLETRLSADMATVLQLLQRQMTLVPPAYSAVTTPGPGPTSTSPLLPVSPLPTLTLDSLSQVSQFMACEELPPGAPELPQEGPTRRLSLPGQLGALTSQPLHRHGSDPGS

Compound	hERG current change (%, negative = inhibition) at 1uM [%]
C=CCOC(=O)Nc1ccc(Cl)cc1NC(=O)OCC=C	0.411
CN1CCN(CCC(=O)Nc2cccc(F)c2)CC1	13
COc1cccc(-n2c(Cc3cc(=O)[nH]c(=O)[nH]3)nnc2SC(C)C)c1	2.56
CCOc1ccc(CN2CCCC(C(=O)c3ccccc3OC)C2)cc1 (centres unmarked)	-74.1
O=C(NCc1cc([N+](=O)[O-])ccc1O)c1cccnc1Sc1ccc(Cl)cc1	16.3
COCc1cc(Sc2ccc(OC)cc2)nc(-c2ccccc2)n1	16.2
Cc1ccc(-n2ncc3c2CCCC3NC(=O)c2csnn2)cc1C (centres unmarked)	2.61
COc1cc2c(C(=O)N3CCCc4ccccc43)cn(C)c(=O)c2cc1OC	7.48
C/C(Cl)=C/Cn1c(SC(C)C)nc2c1c(=O)[nH]c(=O)n2C	6.96
Cc1ccccc1OCC(=O)Nc1ccccc1N1CCC(C)CC1	18.9
O=C(Cc1ccc(Br)cc1)Nc1cccc(-c2cn3c(n2)SCC3)c1	12.2
C=CCN1C=C2C(=O)C(C)(OC(=O)CCC(=O)OC)C(=O)C(Br)=C2C=C1c1ccc(OC)cc1 (centres unmarked)	7.67
CN1CCN(CC(=O)Nc2ccc(Cl)cc2C(=O)c2ccccc2)CC1	-83.3
CCOC(=O)C1=C(CSc2nc(-c3ccccc3)ccc2C#N)OC(N)=C(C#N)C1c1cccnc1 (centres unmarked)	-6.76
Cc1c(F)cccc1NC(=O)CSCC(=O)Nc1ccccc1	5.59
CCCn1c(=N)c(C#N)cc2c(=O)n3cccc(C)c3nc21	-20.2
Cc1cccn2c(=O)nc(SCC(=O)N3CCC(Cc4ccccc4)CC3)nc12	-69.2
O=C(CN1CCN(C(C(=O)Nc2ccc(Cl)cc2C(F)(F)F)c2ccccc2)CC1)NC1CC1 (centres unmarked)	-50.1
Cc1ccccc1OCCC(=O)Nc1ccc(S(=O)(=O)N(C)C2CCN(C)CC2)cc1	20.4
CCOc1ccc(CN2CCN(Cc3ccon3)CC2CCO)cc1 (centres unmarked)	-33.5
COc1ccc(-n2c(-c3ccc(Br)cc3)c[n+]3c2CCC3)cc1.[Br-]	-21
CCCCn1c(=N)n(CC(O)COc2ccccc2)c2ccccc21 (centres unmarked)	-68
O=C(N=C1SCC(=O)N1c1ccccc1)c1ccco1	-1.23
CCC(=O)c1ccc(OCC(=O)OCC(=O)NC2CCCC2)cc1	14.5

Compound	hERG current change (%, negative = inhibition) at 1uM [%]
N=c1c2c(-c3ccccc3)c(-c3ccccc3)oc2ncn1CCN1CCOCC1	-63.5
CN1CCN(C(=O)/C(=C/c2ccc(N(C)C)cc2)NC(=O)c2ccccc2)CC1	7.18
Cc1ccc(OCC(=O)N2CCc3ccccc32)cc1	10.7
O=C(Nc1ccnn1C1CCN(C/C=C/c2ccccc2)CC1)c1ccccc1	-64.4
O=C(Nc1nc(-c2ccccn2)cs1)c1ccc(F)c(S(=O)(=O)N2CCOCC2)c1	5.44
CCN1CCCC1CN(Cc1cc2ccc(C)cc2[nH]c1=O)C(=S)Nc1ccc(OC)cc1 (centres unmarked)	21.4
COc1ccc(-c2nn(C)c(=O)c3ccccc23)cc1CNC(=O)CN1CCOCC1	6.56
CC1CN(C(=O)C(Sc2ccccc2)c2ccccc2)CC(C)O1 (centres unmarked)	5.46
O=C(CSC(=S)N1CCCCC1)c1c(F)cccc1F	21.7
Cc1sc2ncnc(NCC3(N4CCOCC4)CCCCC3)c2c1C	-23
O=C(O)C(=O)O.O=[N+]([O-])c1ccc(S(=O)(=O)N2CCN(C3CCN(Cc4ccccc4)CC3)CC2)cc1	-78.1
COc1ccc(OC)c(-n2c(CNC3CCN(Cc4ccccc4)CC3)nc3ccccc3c2=O)c1	-69.9
Cc1ccc2nc(C)n(-c3ccc(F)cc3)c(=O)c2c1	19
Cc1cccc(C(=O)Nc2ccccc2SCC2CSc3nc4ccccc4c(=O)n32)c1 (centres unmarked)	-66.5
CC(=O)c1cccc(CN2CCC(CO)(CCOc3ccccc3)CC2)c1	-3.07
CCCCCCn1c(N2CCN(c3ccccc3)CC2)nc2c1c(=O)[nH]c(=O)n2C	-20.5
COc1ccc(N2CCN(CC(O)COC(c3ccccc3)c3ccccc3)CC2)cc1 (centres unmarked)	-14.2
Cn1c(CSCc2ccc(Cl)c(Cl)c2)nnc1SCC(=O)Nc1nccs1	2.81
O=C(NCc1ccco1)C(NS(=O)(=O)c1cccc2nsnc12)c1ccccc1 (centres unmarked)	7.81
COc1cc(O)c(C(CCN2CCCCC2)c2ccc(N(C)C)cc2)c(OC)c1 (centres unmarked)	10.3
Cc1ccc(S(=O)(=O)NCCC(=O)NNC(=O)c2ccccc2O)cc1C	-9.68
O=C1C=C(NCC2CCCO2)C2(CCCCC2)O1 (centres unmarked)	15.6
C=CCNC(=O)CSc1ccc(Cl)cc1	13.7
CCOC(=O)c1cnc2c(C)cccc2c1NCc1ccco1	-45.3

Compound	hERG current change (%, negative = inhibition) at 1uM [%]
COc1ccc(-n2c(SCC(=O)Nc3ccccc3)nnc2-c2ccoc2C)cc1	11.7
Cc1csc(N(C)C(=O)CSc2nnc(COc3ccccc3C)o2)n1	6.62
O=C(CNC(=S)N(CCCN1CCOCC1)Cc1cccs1)NCc1ccc(Cl)cc1	-61.3
CCCCc1ccc(NC(=O)C(=O)NCCN2CCN(C(=O)c3ccc([N+](=O)[O-])cc3)CC2)cc1	0.387
CC1CCC(C(C)C)C(OC(=O)Cn2c(-c3ccc(F)cc3)[n+](C)c3ccccc32)C1.[Cl-] (centres unmarked)	-53.9
COc1cc(/C=C2\SC(N3CCc4ccccc4C3)=NC2=O)cc(OC)c1OC	5.93
CCOc1ccc(CN2CCN(Cc3[nH]c4ccccc4c3C)CC2CCO)cc1 (centres unmarked)	-75.2
Cc1ccc(F)cc1NC(=O)CN1CCN(Cc2ccccc2)CC1	-16.8
Cc1ccccc1NC(=O)C1CCN(c2cc(-c3ccccc3)nc3ncnn23)CC1	5.72
Cc1ccc(Cl)c(OCC(=O)NC2CCN(Cc3ccccc3)CC2)c1	-93.9
CCCNc1c(NS(=O)(=O)c2ccc(C(C)(C)C)cc2)c(=O)oc2ccccc12	9.75
Cc1ccc(S(=O)(=O)N(C)c2ccc(C(=O)Nc3c(C)n(C)n(-c4ccccc4)c3=O)cc2)cc1	4.15
Cc1ccc2c(c1)NC(=O)C(CC(=O)NCCCN1CCCCC1)O2 (centres unmarked)	6.37
O=c1c2ccccc2[nH]c(=S)n1CCCN1CCN(c2ccccc2)CC1	14
COc1ccc(N(CC(=O)O)S(=O)(=O)c2cccnc2)cc1	14.2
NC(=O)c1cc(S(=O)(=O)N2CCN(c3ccc([N+](=O)[O-])cc3)CC2)cs1	-59.3
OC(COc1ccccc1)CN1CCN(C(c2ccccc2)c2ccccc2)CC1 (centres unmarked)	-24.1
Cc1sc2ncn(Cc3ccccc3F)c(=O)c2c1C	1.65
COCCCn1c(=N)c(C(=O)NCC2CCCO2)cc2c(=O)n3ccccc3nc21 (centres unmarked)	-44.3
COC(=O)/C(=C1/Oc2cc(C)oc(=O)c2S1)C(F)(F)F	13.6
CSc1ccc(/C=c2\s/c(=C\C(=O)C(C)(C)C)n(CC(=O)NCCC3=CCCCC3)c2=O)cc1	-3.41
Cc1c(C)c2ccc(OC(C)C(=O)NC3CCN(Cc4ccccc4)CC3)cc2oc1=O (centres unmarked)	-17.2
COc1ccc(CCNC(=O)c2cnc3ccccn3c2=O)cc1	-1.13
Cc1ccc(OC(=O)c2ccccc2C(=O)OCC(F)(F)C(F)F)cc1	14

Compound	hERG current change (%, negative = inhibition) at 1uM [%]
CCOc1ccccc1CN1CCN(C2CCSCC2)CC1CCO (centres unmarked)	-7.19
CCOC(=O)Nc1c(C(=O)OC)[nH]c2cc(OC)ccc12	-3.1
O=C(Nc1ccc(F)cc1)N1CCCC(c2nc3c(nnn3Cc3ccccc3Cl)c(=O)[nH]2)C1 (centres unmarked)	13.4
Cc1[nH]n(-c2ccc([N+](=O)[O-])cc2)c(=O)c1C=NCCN1CCN(C(=O)c2ccc(F)cc2)CC1	-81.7
COc1ccc(C2=NN(C(=O)CSc3nnc(C)c(=O)n3N)C(c3ccco3)C2)cc1 (centres unmarked)	-0.0705
Cc1ccc(S(=O)(=O)Nc2ccc3c(c2)nc(CCN2CCOCC2)n3C)cc1	6.29
COc1ccc(C(=O)N/C(=C\c2ccco2)C(=O)NCCCn2ccnc2)cc1	-0.883
O=C(O)C(=O)O.c1ccc(COc2ccc(OCCCN3CCCCC3)cc2)cc1	-57.7
CCCCN(C(=O)CSc1nn(-c2ccc(F)cc2)c(=S)s1)c1c(N)n(CCCC)c(=O)[nH]c1=O	8.15
Cc1[nH]n(-c2ccc([N+](=O)[O-])cc2)c(=O)c1C=NCC1CCCO1 (centres unmarked)	7.67
CC(=O)N1CCN(C(=O)c2ccc(-c3cccc(C(F)(F)F)c3)o2)CC1	-19.2
Fc1cccc(Cc2noc(CN3CCCN(C4Cc5ccccc5C4)CC3)n2)c1	-86.9
Cl.Nc1c2c(nc3ccccc13)CCCC2	-12.6
COc1ccc(-c2nsc(SCC(=O)Nc3ccc4c(c3)OCO4)n2)cc1	15
COC(=O)c1ccc(NC(=O)CCN2CCN(CCC(=O)Nc3ccc(C(=O)OC)cc3)CC2)cc1	1.76
CCN(CC)c1ccc(NC(=O)CN2CCN(c3ccccc3F)CC2)cc1	7.06
CCN(c1ccccc1)S(=O)(=O)c1ccc2ccccc2c1	14.6
COc1cccc(CN2C(=O)[C@H]3Cc4c([nH]c5ccccc45)C(C)(C)N3C2=O)c1	15.2
CS(=O)(=O)Nc1ccc(C2=NN(C(=O)c3ccco3)C(c3ccc(F)cc3)C2)cc1 (centres unmarked)	-44.7
CCCN(CCC)CCCNC(=O)c1cn(-c2ccc(OC)cc2)c(=O)c2ccccc12	1.46
O=C(CSc1n[nH]c(-c2cccnc2)n1)Nc1ccccc1[N+](=O)[O-]	11.9
CCCOc1ccc(C2=CSC3=NCCN23)cc1Cl	-23.5
CCc1ccc(NC(=O)Nc2cc(C(=O)O)ccc2N2CC3CC(C2)c2cccc(=O)n2C3)cc1 (centres unmarked)	19.5
